Results: PubChem BioAssay (EPA / NIEHS)
Results filed as inconclusive are left out. Calls of active or inactive are those of the source. Rule for the calls, unless noted: active = hit-call score of the fitted dose curve at least 0.9, where 1 is the maximum; inactive = score below 0.9.

How the values were obtained:
[1] = BSK_LPS_PGE2: BioMAP Diversity Plus: LPS Assay for Prostaglandin E2 (PGE2) Biomarker Activity (AID 2283082); conditions: primary human HUVEC with PBMC; actives raise or lower the signal;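 for AC50: secreted prostaglandin E2 measured by ELISA in LPS-stimulated co-culture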
Method in brief: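 Endpoint derived from bidirectional curve fitting versus DMSO of ELISA-measured PGE2 in LPS-stimulated human primary vascular co-culture (HUVEC with PBMC) harvested at 24 h.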

[2] = read-out: Macrophage colony-stimulating factor (MCSF), CSF1 (gene 1435); experiment: BSK_LPS_MCSF: BioMAP Diversity Plus: LPS Assay for Macrophage colony-stimulating factor (MCSF) Biomarker Activity (AID 2283083); conditions: primary human HUVEC with PBMC; actives raise or lower the signal
Method in brief: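 Bidirectional fit versus DMSO of ELISA-measured M-CSF in co-cultured human umbilical vein endothelial cells and PBMC, sampled 24 h after dosing.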

[3] = read-out: Tissue Factor, F3 (gene 2152); experiment: BSK_LPS_TissueFactor: BioMAP Diversity Plus: LPS Assay for Tissue Factor Biomarker Activity (AID 2283084); conditions: primary human HUVEC with PBMC; actives raise or lower the signal
Method in brief: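 Read-out: CD142 ELISA, 24 h. System: LPS-driven human endothelial/PBMC co-culture. Analysis: up- or down-signal fitted against DMSO.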

[4] = read-out: Tumor necrosis factor (Homo sapiens) (UniProt P01375); experiment: BSK_LPS_TNFa: BioMAP Diversity Plus: LPS Assay for Tumour Necrosis Factor alpha (TNFa) Biomarker Activity (AID 2283085); conditions: primary human HUVEC with PBMC; actives raise or lower the signal
Method in brief: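 Primary human vascular co-culture of HUVEC and PBMC; TNFa ELISA 24 h after treatment, analysed as increase or decrease relative to DMSO control.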

[5] = read-out: Vascular cell adhesion molecule 1 (VCAM1), VCAM1 (gene 7412); experiment: BSK_LPS_VCAM1: BioMAP Diversity Plus: LPS Assay for Vascular cell adhesion molecule 1 (VCAM1) Biomarker Activity (AID 2283086); conditions: primary human HUVEC with PBMC; actives raise or lower the signal
Method in brief: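 Primary human vascular co-culture (umbilical vein endothelium plus PBMC) stimulated with LPS received chemical; 24 h later VCAM-1 was read by ELISA. Overt cytotoxicity was assessed by sulforhodamine B staining of parallel cultures at the same time point.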

CD40, CD40 (gene 958) = experiment: BSK_SAg_CD40: BioMAP Diversity Plus: SAg Assay for CD40 Biomarker Activity (AID 2283088); conditions: primary human HUVEC with PBMC; actives raise or lower the signal
Method in brief: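 Endpoint derived by fitting increases or decreases versus DMSO controls. CD40 is detected by fluorescence ELISA in a human vascular co-culture of endothelium and PBMC at 24 h.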

CD69, CD69 (gene 969) = experiment: BSK_SAg_CD69: BioMAP Diversity Plus: SAg Assay for CD69 Biomarker Activity (AID 2283089); conditions: primary human HUVEC with PBMC; actives raise or lower the signal;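 for AC50: cell surface CD69 protein quantified by ELISA with fluorescence detection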
Method in brief: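 Values derive from bidirectional fitting relative to DMSO vehicle. Cells: umbilical vein endothelium plus peripheral blood mononuclear cells, treated 24 h before fluorescent ELISA for CD69.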

[6] = read-out: Monocyte Chemoattractant Protein-1 (MCP1), CCL2 (gene 6347); experiment: BSK_SAg_MCP1: BioMAP Diversity Plus: SAg Assay for Monocyte Chemoattractant Protein-1 (MCP1) Biomarker Activity (AID 2283090); conditions: primary human HUVEC with PBMC; actives raise or lower the signal
Method in brief: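 MCP-1 levels in the endothelial–PBMC SAg co-culture were quantified by ELISA at 24 h post-dosing; both increases and decreases versus DMSO scored. Cytotoxicity monitored by SRB total protein in parallel cultures.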

[7] = read-out: E-selectin (Homo sapiens) (UniProt P16581); experiment: BSK_SAg_Eselectin: BioMAP Diversity Plus: SAg Assay for Eselectin Biomarker Activity (AID 2283091); conditions: primary human HUVEC with PBMC; actives raise or lower the signal
Method in brief: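 Endpoint values derive from bidirectional fitting relative to DMSO, using ELISA-measured E-selectin in a human vascular co-culture (umbilical vein endothelium plus PBMC) sampled 24 h after dosing.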

[8] = read-out: Monokine induced gamma interferon (MIG), CXCL9 (gene 4283); experiment: BSK_SAg_MIG: BioMAP Diversity Plus: SAg Assay for Monokine induced gamma interferon (MIG) Biomarker Activity (AID 2283092); conditions: primary human HUVEC with PBMC; actives raise or lower the signal
Method in brief: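 Values reflect bidirectional fitting of ELISA-measured MIG against DMSO vehicle, taken 24 h after dosing of a co-culture of human umbilical vein endothelial cells and peripheral blood mononuclear cells.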

[9] = BSK_SAg_PBMCCytotoxicity: PBMC Cytotoxicity Assessment in the BioMAP Diversity Plus: SAg Assay (AID 2283093); conditions: primary human HUVEC with PBMC;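 note: PBMC viability measured as Alamar Blue reduction fluorescence at 546/580 nm; fitted both ways against DMSO so a hit may be loss or gain of signal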;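 for AC50: PBMC superantigen activated with SEB plus TSST-1 one hour after compound addition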
Method in brief: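 Compound added to 75,000 PBMC/well for 1 h; SEB and TSST-1 then added at 20 ng/mL final each; 90 h incubation; Alamar Blue 6 h; read 546/580 nm ex/em. Activity fitted bidirectionally relative to DMSO baseline.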

[10] = read-out: Interleukin-8 (IL8), CXCL8 (gene 3576); experiment: BSK_SAg_IL8: BioMAP Diversity Plus: SAg Assay for Interleukin-8 (IL8) Biomarker Activity (AID 2283094); conditions: primary human HUVEC with PBMC; actives raise or lower the signal
Method in brief: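 In this co-culture of human umbilical vein endothelium with peripheral blood mononuclear cells, IL-8 is assayed by ELISA at 24 h. DMSO serves as baseline for bidirectional curve fitting.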

[11] = BSK_SAg_Proliferation: Cell Proliferation Assessment in the BioMAP Diversity Plus: SAg Assay (AID 2283095); conditions: primary human HUVEC with PBMC;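 note: relative cell number as total protein by SRB absorbance in sub-confluent culture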
Method in brief: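 Readout is SRB-stained protein (560 nm) in a primary human HUVEC and PBMC co-culture; sub-confluent cultures are read at 96 h. Activity is fitted bidirectionally using DMSO as baseline.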

[12] = BSK_SAg_SRB: Viability Assessment in the BioMAP Diversity Plus: SAg Assay (AID 2283096); conditions: primary human HUVEC with PBMC;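 note: cells read one day after compound addition; hits may be either gain or loss of signal compared with DMSO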
Method in brief: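 Total protein by sulforhodamine B staining, 24 h after dosing, in HUVEC–PBMC co-culture; DMSO-referenced bidirectional fitting.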

CD38, CD38 (gene 952) = experiment: BSK_SAg_CD38: BioMAP Diversity Plus: SAg Assay for CD38 Biomarker Activity (AID 2283087); conditions: primary human HUVEC with PBMC; actives raise or lower the signal
Method in brief: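 Fluorescence ELISA of cell-surface CD38 served as the read-out, with either increase or decrease fitted against DMSO controls. Cells were a human umbilical vein endothelium plus PBMC co-culture under SEB/TSST-1 stimulation, measured 24 h after dosing.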

[13] = target: human CYP2B6, CYP2B6 (gene 1555) (UniProt P20813); experiment: NVS_ADME_hCYP2B6: NovaScreen (NVS) CYP450-related Enzyme Activity (ADME) Assay for human CYP2B6 (AID 2283101; active = hit-call score of the fitted dose curve at least 0.9, where 1 is the maximum)
human CYP2B6, CYP2B6 (gene 1555), sequence (P20813 whole entry, looked up): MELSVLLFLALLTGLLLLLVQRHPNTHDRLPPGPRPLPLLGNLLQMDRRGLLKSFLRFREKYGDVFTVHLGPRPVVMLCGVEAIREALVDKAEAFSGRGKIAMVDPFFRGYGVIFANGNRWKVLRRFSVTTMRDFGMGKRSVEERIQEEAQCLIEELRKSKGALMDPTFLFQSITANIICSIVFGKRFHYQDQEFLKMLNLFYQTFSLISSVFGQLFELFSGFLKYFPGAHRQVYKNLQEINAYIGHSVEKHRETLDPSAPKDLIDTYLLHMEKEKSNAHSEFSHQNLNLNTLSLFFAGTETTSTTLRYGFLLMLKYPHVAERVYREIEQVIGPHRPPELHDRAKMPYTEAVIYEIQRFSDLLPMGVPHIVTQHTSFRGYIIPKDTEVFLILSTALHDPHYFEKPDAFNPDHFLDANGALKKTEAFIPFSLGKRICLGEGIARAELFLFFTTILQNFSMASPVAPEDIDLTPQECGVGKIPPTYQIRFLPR
Method in brief: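 Compounds were first screened in duplicate at 10 uM against recombinant enzyme, with the fluorescent product measured after 1 hour. Active compounds were retested over a concentration series. Loss of fluorescence versus acetonitrile control was scored as reduced enzyme activity.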

[14] = target: human CYP1A2, CYP1A2 (gene 1544) (UniProt P05177); experiment: NVS_ADME_hCYP1A2: NovaScreen (NVS) CYP450-related Enzyme Activity (ADME) Assay for human CYP1A2 (AID 2283102; active = hit-call score of the fitted dose curve at least 0.9, where 1 is the maximum)
human CYP1A2, CYP1A2 (gene 1544), sequence (P05177 whole entry, looked up): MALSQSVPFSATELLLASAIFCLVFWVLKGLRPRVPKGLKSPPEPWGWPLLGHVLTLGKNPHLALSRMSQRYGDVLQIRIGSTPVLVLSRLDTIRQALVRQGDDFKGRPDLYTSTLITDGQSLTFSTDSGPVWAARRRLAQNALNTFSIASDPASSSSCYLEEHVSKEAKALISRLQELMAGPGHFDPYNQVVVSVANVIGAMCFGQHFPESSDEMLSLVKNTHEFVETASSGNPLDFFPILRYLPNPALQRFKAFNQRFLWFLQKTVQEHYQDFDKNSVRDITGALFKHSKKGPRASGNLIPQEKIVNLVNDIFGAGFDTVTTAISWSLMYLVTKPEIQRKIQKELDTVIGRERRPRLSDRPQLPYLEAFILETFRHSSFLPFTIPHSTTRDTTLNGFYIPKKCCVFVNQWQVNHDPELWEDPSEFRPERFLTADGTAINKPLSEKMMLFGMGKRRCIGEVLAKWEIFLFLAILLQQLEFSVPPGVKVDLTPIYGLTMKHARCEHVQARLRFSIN
Method in brief: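 Inhibition scored as decrease in fluorescent product versus acetonitrile negative control. Enzyme: insect-cell recombinant human CYP1A2, substrate-specific, cell-free. Reading at 0.5 h; 10 uM duplicate initial screen with positive and negative controls on every plate.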

Measured: AC50

Tumor necrosis factor (Homo sapiens), sequence (P01375 whole entry, looked up): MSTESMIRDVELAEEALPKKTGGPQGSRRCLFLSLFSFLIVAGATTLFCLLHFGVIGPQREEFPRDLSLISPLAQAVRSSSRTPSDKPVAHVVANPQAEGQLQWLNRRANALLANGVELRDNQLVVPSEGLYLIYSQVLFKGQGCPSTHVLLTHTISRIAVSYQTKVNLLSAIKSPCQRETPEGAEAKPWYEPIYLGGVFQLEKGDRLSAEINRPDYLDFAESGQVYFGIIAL
E-selectin (Homo sapiens), sequence (P16581 whole entry, looked up): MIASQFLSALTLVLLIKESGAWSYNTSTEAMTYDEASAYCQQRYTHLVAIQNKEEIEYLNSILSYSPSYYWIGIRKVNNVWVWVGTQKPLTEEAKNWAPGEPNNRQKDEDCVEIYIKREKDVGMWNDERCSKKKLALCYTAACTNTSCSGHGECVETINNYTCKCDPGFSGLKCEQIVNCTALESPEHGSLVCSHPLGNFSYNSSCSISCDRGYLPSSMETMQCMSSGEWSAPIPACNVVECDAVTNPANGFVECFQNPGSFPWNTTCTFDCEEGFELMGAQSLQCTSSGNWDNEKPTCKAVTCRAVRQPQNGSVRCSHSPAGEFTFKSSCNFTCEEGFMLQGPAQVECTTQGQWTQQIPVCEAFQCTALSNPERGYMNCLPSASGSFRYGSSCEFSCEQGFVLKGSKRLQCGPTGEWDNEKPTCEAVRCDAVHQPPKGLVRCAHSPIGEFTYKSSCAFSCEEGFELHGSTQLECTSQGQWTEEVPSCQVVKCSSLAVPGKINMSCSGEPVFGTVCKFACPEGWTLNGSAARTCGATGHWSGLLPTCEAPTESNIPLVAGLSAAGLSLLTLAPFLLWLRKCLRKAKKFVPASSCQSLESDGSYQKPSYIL

CCCCCCCC=O
not listed: CD38, CD38 (gene 952) | [13] | [14]
inactive: all other assays above

CC(=O)Oc1ccccc1C(=O)O
active: [1] 3.25 µM
not listed: [8] | [13] | [14]
inactive: all other assays above

CCc1c(C(=O)NN2CCCCC2)nn(-c2ccc(Cl)cc2Cl)c1-c1ccc(Br)cc1
active: [1] 15.3 µM | [2] 20 µM | [5] 6.19 µM | CD40, CD40 (gene 958) 12.2 µM | CD69, CD69 (gene 969) 10.3 µM | [6] 8.24 µM | [7] 12.3 µM | [8] 9.99 µM | [9] 11.8 µM | [10] 7.03 µM | [11] 7.06 µM | [12] 8.32 µM
inactive: [3] | [4]

COC(=O)c1ccc(O)cc1
active: [1] 1.34 µM
not listed: [8] | [13] | [14]
inactive: all other assays above

c1cc(-c2ccncc2)ccn1
not listed: CD38, CD38 (gene 952) | [13] | [14]
inactive: all other assays above

NCCO
not listed: [8] | [13] | [14]
inactive: all other assays above

CCCCCC(=O)O
not listed: [8] | [13] | [14]
inactive: all other assays above

CC=Cc1ccc(O)c(OC)c1
active: [1] 6.95 µM | [3] 2.82 µM
not listed: [8] | [14]
inactive: all other assays above

NCC1(Cc2noc(=O)[nH]2)CCCCC1
not listed: [8] | [13] | [14]
inactive: all other assays above

FC(F)(F)C(F)(F)C(F)(F)C(F)(F)C(F)(F)C(F)(F)CCI
not listed: [8] | [13] | [14]
inactive: all other assays above

COc1cc(C=O)ccc1O
not listed: CD38, CD38 (gene 952) | [13] | [14]
inactive: all other assays above

O=C(O)Cc1ccccc1Nc1c(Cl)cccc1Cl
active: [1] 0.291 µM | [2] 16.6 µM | [4] 20 µM | [11] 15.6 µM
not listed: [8] | [13]
inactive: all other assays above

Cc1cccc(C)c1O
active: [1] 4.8 µM
not listed: [8] | [13] | [14]
inactive: all other assays above
